Laboratory results taken from PubChem BioAssay AID1159580 (chemical genetic matrix, 2015).
Values joined by “and” are separate entries in the source; they are usually repeats but may differ in a detail not shown here. Equal entries are not always repeated. The whole screen tested about 5,500 compounds, of which about 2,000 (36%) were called active. Another 18% or so got no clear call; they are omitted. No stated cut-off is given here; in the data, active means normalized growth mostly below about 0.91 (no sharp cut-off); inconclusive means no clear call, values can overlap the other calls; inactive means mostly above about 0.92. The list shows a part of the results.

Assay: chemical genetic growth profiling, strain panel (AID 1159580);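 further: tested at 20 µM; growth read once vehicle control cultures reached saturation at 30 °C; 1 = growth at the plate median or of vehicle wells; lower values mean less growth of the strain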
Details: S. cerevisiae deletion strains, growth OD

Measured: normalized growth

COc1cc2cc3c4cc(OC)c(OC)cc4cc[n+]3c(C)c2cc1OC
inactive: locus YAL021C, strain ccr4, active compounds read low 1.05 | locus YAL026C, strain drs2, active compounds read low 1.03 | locus YAL030W, strain snc1, active compounds read low 1.01 | locus YBL061C, strain skt5, active compounds read low 1.02 | locus YBR009C, strain hhf1, active compounds read low 1.01 | locus YBR021W, strain FUR4, active compounds read low 1 | locus YBR023C, strain chs3, active compounds read low 1.01 | locus YBR171W, strain sec66, active compounds read low 1.03 | locus YBR229C, strain ROT2, active compounds read low 1.01 | locus YBR231C, strain swc5, active compounds read low 1 | locus YBR279W, strain paf1, active compounds read low 1.01 | locus YCL011C, strain gbp2, active compounds read low 1.01 | locus YCL016C, strain dcc1, active compounds read low 0.997 | locus YCL029C, strain bik1, active compounds read low 1.01 | locus YCL061C, strain MRC1, active compounds read low 1.01 | locus YCL069W, strain vba3, active compounds read low 1.01 | locus YCR088W, strain abp1, active compounds read low 1.01 | locus YDL005C, strain med2, active compounds read low 1.02 | locus YDL035C, strain GPR1, active compounds read low 0.998 | locus YDL040C, strain nat1, active compounds read low 0.992 | locus YDL074C, strain BRE1, active compounds read low 0.996 | locus YDL101C, strain DUN1, active compounds read low 1.01 | locus YDL134C, strain PPH21, active compounds read low 0.982 | locus YDL185W, strain tfp1, active compounds read low 1.02 | locus YDL192W, strain arf1, active compounds read low 1 | locus YDR001C, strain nth1, active compounds read low 1.01 | locus YDR069C, strain doa4, active compounds read low 1.02 | locus YDR101C, strain arx1, active compounds read low 1.01 | locus YDR137W, strain rgp1, active compounds read low 1.06 | locus YDR159W, strain sac3, active compounds read low 1 | locus YDR162C, strain NBP2, active compounds read low 0.999 | locus YDR195W, strain ref2 0.97 | locus YDR297W, strain sur2, active compounds read low 1.01 | locus YDR318W, strain mcm21, active compounds read low 0.987 | locus YDR334W, strain swr1, active compounds read low 1.02 | locus YDR335W, strain msn5, active compounds read low 1.01 | locus YDR388W, active compounds read low 1 | locus YDR392W, strain spt3, active compounds read low 0.848 | locus YDR502C, strain sam2, active compounds read low 0.987 | locus YEL003W, strain gim4, active compounds read low 1.01 | locus YEL037C, strain rad23, active compounds read low 1.01 | locus YEL061C, strain CIN8 (second series), active compounds read low 1.01 | locus YEL061C, strain CIN8, active compounds read low 1.01 | locus YER015W, strain faa2, active compounds read low 1.01 | locus YER016W, strain bim1, active compounds read low 1 | locus YER110C, active compounds read low 1.02 | locus YER111C, strain swi4, active compounds read low 1.03 | locus YER155C, strain BEM2 (second series), active compounds read low 0.97 | locus YER155C, strain BEM2, active compounds read low 1.01 | locus YER167W, strain BCK2, active compounds read low 1 | locus YFR010W, strain ubp6, active compounds read low 1.03 | locus YGL078C, strain dbp3, active compounds read low 0.997 | locus YGL086W, strain mad1, active compounds read low 1.03 | locus YGL167C, strain pmr1, active compounds read low 1.01 | locus YGL173C, strain kem1, active compounds read low 1.03 | locus YGL227W, strain vid30, active compounds read low 1.01 | locus YGL240W, strain doc1, active compounds read low 0.999 | locus YGL248W, strain PDE1, active compounds read low 0.997 | locus YGL253W, strain hxk2, active compounds read low 1.03 | locus YGR135W, strain pre9, active compounds read low 0.988 | locus YGR229C, strain SMI1, active compounds read low 1.01 | locus YGR252W, strain gcn5, active compounds read low 0.904 | locus YHR013C, strain ard1, active compounds read low 1.01 | locus YHR027C, strain rpn1, active compounds read low 1.04 | locus YHR030C, strain SLT2, active compounds read low 1.01 and 0.988 | locus YHR079C, strain IRE1 (second series), active compounds read low 1.02 | locus YHR079C, strain IRE1, active compounds read low 1 | locus YHR094C, strain hxt1, active compounds read low 1.01 | locus YHR129C, strain ARP1, active compounds read low 1 | locus YHR142W, strain chs7, active compounds read low 1.01 | locus YHR200W, strain rpn10, active compounds read low 0.994 | locus YIL066C, strain RNR3, active compounds read low 1.01 | locus YIL073C, strain SPO22, active compounds read low 1.01 | locus YIL125W, strain kgd1, active compounds read low 1.01 | locus YIR030C, strain dcg1, active compounds read low 1 | locus YJL092W, strain hpr5, active compounds read low 1.01 | locus YJL095W, strain BCK1 (second series), active compounds read low 1.01 | locus YJL095W, strain BCK1, active compounds read low 1.01 and 0.99 | locus YJL115W, strain asf1, active compounds read low 1.01 | locus YJL129C, strain trk1, active compounds read low 1.02 | locus YJL134W, strain LCB3, active compounds read low 1.01 | locus YJL154C, strain vps35, active compounds read low 1.01 | locus YJL164C, strain tpk1, active compounds read low 0.984 | locus YJL166W, strain qcr8, active compounds read low 1.02 | locus YJL168C, strain set2, active compounds read low 1.01 | locus YJL187C, strain SWE1 (second series), active compounds read low 0.991 | locus YJL187C, strain SWE1, active compounds read low 1.01
